Source: PubChem BioAssay (Tox21)
“And” between values parts separate entries of the source, which are not always exact repeats. Equal values may be shown once. Results filed as inconclusive are left out. Entries that show only a call come without a potency. The source made the active and inactive calls. Unless noted, calls follow the shape of the dose curve; as a rule, active = well fitted curve in the direction sought with a large enough effect in the repeat runs; inconclusive = weak or mixed curves; inactive = no such curve, though single readings can be large; an effect the other way counts as inactive or inconclusive.

Experiments:
[1] = Caspase-3/7 induction in HepG2 cells by small molecules, qHTS assay (AID 1346978); also: nearly all actives have a fitted effect of over 15% in size; also: potency is read from the fitted curve at half-maximal effect
Outline: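 Wild-type HepG2 cells (2,000/well) were settled 5 h at 37 C, 5% CO2, then exposed to compounds in DMSO for 17 h. Caspase-3/7 activity was read by luminescence 30 min after adding Caspase-Glo 3/7 reagent at room temperature.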

[2] = Caspase-3/7 induction in CHO-K1 cells by small molecules, qHTS cell viability counter screen (AID 1346979); also: nearly all actives have a fitted effect of over 35% in size; also: potency is read from the fitted curve at half-maximal effect
Outline: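 CHO-K1 wt, 1,500 cells/well; 5hr pre-incubation 37C/5% CO2; compound pin transfer (DMSO); 16hr exposure; CellTiter-Fluor added, 1hr, fluorescence read.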

[3] = Caspase-3/7 induction in CHO-K1 cells by small molecules, qHTS assay (AID 1346980); also: nearly all actives have a fitted effect of over 15% in size
Outline: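 Wild-type cells were seeded at 1,500 per well and settled 5 hr at 37 C, 5% CO2, then exposed to DMSO-dissolved compounds for 17 hr. Caspase-Glo 3/7 reagent was added, and luminescence was read after 30min at room temperature.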

[4] = Caspase-3/7 induction in HepG2 cells by small molecules, qHTS cell viability counter screen (AID 1346981); also: nearly all actives have a fitted effect of over 30% in size; also: potency is read from the fitted curve at half-maximal effect
Outline: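 Steps: seed 2,000 HepG2 cells per well; incubate 5 hr at 37 C; pin-add compounds in DMSO; incubate 16 hr; add CellTiter-Fluor; after 1 hr at 37 C and 5% CO2, read fluorescence.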

[5] = target: Nuclear receptor subfamily 1 group I member 2 (Homo sapiens) (UniProt O75469); test: Human pregnane X receptor (PXR) small molecule agonists, qHTS assay (AID 1346982); also: nearly all actives have a fitted effect of over 35% in size; also: potency is read from the fitted curve at half-maximal effect
Chain of Nuclear receptor subfamily 1 group I member 2 (Homo sapiens) (O75469 whole entry, looked up): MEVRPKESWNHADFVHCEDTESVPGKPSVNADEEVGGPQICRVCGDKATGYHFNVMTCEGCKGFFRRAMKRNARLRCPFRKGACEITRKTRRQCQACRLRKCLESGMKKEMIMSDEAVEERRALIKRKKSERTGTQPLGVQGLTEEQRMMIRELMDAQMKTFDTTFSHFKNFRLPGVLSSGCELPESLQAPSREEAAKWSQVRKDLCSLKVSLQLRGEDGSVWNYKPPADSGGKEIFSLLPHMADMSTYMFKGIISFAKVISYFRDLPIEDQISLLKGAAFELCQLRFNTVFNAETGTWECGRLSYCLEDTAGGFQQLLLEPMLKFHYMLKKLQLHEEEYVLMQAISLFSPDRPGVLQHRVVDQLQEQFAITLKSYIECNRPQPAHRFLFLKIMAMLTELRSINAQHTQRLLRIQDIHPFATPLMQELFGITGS
Outline: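 Agonist mode qHTS: PXR-Luc HepG2 cells plated 5 hr before DMSO-dissolved compounds were pinned in, cultured 24 hr at 37 C, 5% CO2; ONE-Glo luminescence readout.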

[6] = target: Acetylcholinesterase (Homo sapiens) (UniProt P22303); test: Acetylcholinesterase (AChE) small molecule antagonists: colormetric cell-based qHTS assay (AID 1347395; calls by dose curve; also: nearly all actives have a fitted effect of over 30% in size; also: potency is read from the fitted curve at half-maximal effect)
Chain of Acetylcholinesterase (Homo sapiens) (P22303 whole entry, looked up): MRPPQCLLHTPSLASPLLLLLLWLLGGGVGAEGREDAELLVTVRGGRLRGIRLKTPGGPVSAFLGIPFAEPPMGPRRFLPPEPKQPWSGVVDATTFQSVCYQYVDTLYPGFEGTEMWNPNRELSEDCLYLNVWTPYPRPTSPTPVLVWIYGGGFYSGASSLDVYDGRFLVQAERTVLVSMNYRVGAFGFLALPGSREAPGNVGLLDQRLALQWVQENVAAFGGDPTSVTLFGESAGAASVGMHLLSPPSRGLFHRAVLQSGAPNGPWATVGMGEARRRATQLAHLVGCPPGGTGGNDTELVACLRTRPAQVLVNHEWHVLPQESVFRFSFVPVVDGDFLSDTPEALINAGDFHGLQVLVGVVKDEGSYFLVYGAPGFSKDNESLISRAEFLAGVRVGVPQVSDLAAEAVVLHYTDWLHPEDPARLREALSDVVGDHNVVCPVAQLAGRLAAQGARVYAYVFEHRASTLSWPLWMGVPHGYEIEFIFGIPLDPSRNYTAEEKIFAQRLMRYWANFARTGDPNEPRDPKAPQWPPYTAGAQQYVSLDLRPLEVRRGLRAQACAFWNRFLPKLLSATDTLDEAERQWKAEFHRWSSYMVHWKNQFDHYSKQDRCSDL
Outline: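 SH-SY5Y cells; cpd 30 min 37 C; + DTNB/acetylthiocholine, 90 min 37 C; colorimetric thiocholine read; qHTS.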

[7] = target: Acetylcholinesterase (Homo sapiens) (UniProt P22303); test: Acetylcholinesterase (AChE) small molecule antagonists: enzyme-based qHTS assay (AID 1347397; calls by dose curve; also: nearly all actives have a fitted effect of over 55% in size); settings: Potency: AChE enzyme activity inhibition
Outline: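 Human recombinant acetylcholinesterase; substrate acetylthiocholine; thiocholine quantified with DTNB (colorimetric). Compound preincubation 30 min RT; reaction 10 min RT.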

[8] = target: Acetylcholinesterase (Homo sapiens) (UniProt P22303); test: Acetylcholinesterase (AChE) small molecule antagonists: fluorescence cell-based qHTS assay (AID 1347398; calls by dose curve; also: nearly all actives have a fitted effect of over 50% in size); settings: Potency: AChE activity
Outline: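 Thiocholine generated from acetylthiocholine by SH-SY5Y cell AChE is detected with Thiolite Green (Ex/Em 490/520 nm) after 40 min at room temperature, following 30 min compound pretreatment at 37 C.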

[9] = target: Nuclear receptor subfamily 1 group I member 2 (Homo sapiens) (UniProt O75469); test: CYP3A4 induction through human pregnane X receptor (PXR) by small molecules, qHTS assay (AID 1346984); also: nearly all actives have a fitted effect of over 40% in size
Outline: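 Steps: seed DPX-2 cells, 5 hr at 37C; pin-transfer compounds; 24 hr at 37C; add Luciferin-IPA (3uM final), 3 hr at 37C; add One-Glo, 30 min RT; read luminescence.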

[10] = target: Nuclear receptor subfamily 1 group I member 2 (Homo sapiens) (UniProt O75469); test: Human pregnane X receptor (PXR) activation by small molecules, qHTS assay (AID 1346985); also: nearly all actives have a fitted effect of over 40% in size
Outline: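 DPX-2 cells (HepG2 co-transfected with a PXR response element and a CYP3A4-promoter luciferase construct) were seeded at 2,000 per well, rested 5 hr at 37C, then exposed to DMSO-dissolved compounds for 24 hr. Activation was read as luciferase luminescence.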

CCOP(=S)(OCC)SCS(=O)(=O)C(C)(C)C
Potency [1]: inactive
Potency [2]: inactive
Potency [3]: inactive
Potency [4]: inactive
Potency [5]: 9.69 µM (active)
Potency [6]: 63.3 µM (active)

C[As+](C)(C)CC(=O)[O-]
Potency [1]: inactive
Potency [2]: inactive
Potency [3]: inactive
Potency [4]: inactive
Potency [5]: inactive
Potency [6]: inactive
Potency [7]: inactive
Potency [8]: inactive

COc1ccc([N+](=O)[O-])cc1O
Potency [1]: inactive
Potency [2]: inactive
Potency [3]: inactive
Potency [4]: inactive
Potency [5]: inactive
Potency [6]: inactive
Potency [7]: inactive

CC(C)C(=O)Cl
Potency [1]: inactive
Potency [2]: inactive
Potency [3]: inactive
Potency [4]: inactive
Potency [5]: inactive
Potency [6]: inactive
Potency [7]: inactive
Potency [8]: inactive

CCCSP(=O)(OCC)SCCC
Potency [1]: inactive
Potency [2]: inactive
Potency [3]: inactive

CCc1nn(C)c(C(=O)NCc2ccc(C(C)(C)C)cc2)c1Cl
Potency [1]: inactive
Potency [2]: 243 nM (active)
Potency [3]: inactive
Potency [4]: 34.4 µM (active)
Potency [5]: 27.3 µM (active)
Potency [6]: inactive
Potency [7]: inactive
Potency [8]: inactive

Cc1ccc(OP(=O)(Oc2ccccc2)Oc2ccccc2)cc1
Potency [1]: inactive
Potency [2]: inactive
Potency [3]: inactive
Potency [4]: inactive
Potency [5]: 13.9 µM (active)

CC(=[OH+])/C=C(/C)[O-].CC(=[OH+])/C=C(\C)[O-].CC(=[OH+])/C=C(\C)[O-].[Al]
Potency [1]: inactive
Potency [2]: inactive
Potency [3]: inactive
Potency [4]: inactive
Potency [5]: inactive
Potency [6]: inactive
Potency [7]: inactive
Potency [8]: inactive

FC(Cl)(Cl)Cl
Potency [1]: inactive
Potency [2]: inactive
Potency [3]: inactive
Potency [4]: inactive
Potency [5]: inactive
Potency [6]: inactive
Potency [7]: inactive
Potency [8]: inactive

CC(C)(COCC1CO1)COCC1CO1 (stereo not drawn)
Potency [1]: inactive
Potency [2]: inactive
Potency [3]: inactive
Potency [4]: inactive
Potency [5]: inactive
Potency [6]: inactive
Potency [7]: inactive
Potency [8]: inactive

COC[C@H](C)N(C(=O)CCl)c1c(C)csc1C
Potency [1]: inactive
Potency [2]: inactive
Potency [3]: inactive
Potency [4]: inactive
Potency [5]: inactive
Potency [6]: inactive
Potency [7]: inactive
Potency [8]: inactive

CN(C)C(=S)S
Potency [1]: 19.7 µM (active) and 17.2 µM (active)
Potency [2]: 8.81 µM (active) and 857 nM (active) and 12.2 µM (active)
Potency [3]: inactive
Potency [4]: inactive

CCCCCCCCCCCCCCCC[N+](C)(C)C
Potency [1]: inactive
Potency [2]: 26.3 µM (active) and 48.6 µM (active) and 29.8 µM (active)
Potency [3]: inactive
Potency [4]: 68.6 µM (active)
Potency [5]: inactive
Potency [9]: inactive
Potency [10]: inactive

Cc1cc(C)c(C2=C(OC(=O)CC(C)(C)C)C3(CCCC3)OC2=O)c(C)c1
Potency [1]: inactive
Potency [2]: inactive
Potency [3]: inactive
Potency [4]: inactive
Potency [5]: inactive
Potency [6]: inactive
Potency [7]: inactive
Potency [8]: inactive

S=C=Nc1cccc2ccccc12
Potency [1]: inactive
Potency [2]: 60500 nM (active)
Potency [3]: inactive
Potency [4]: 60.5 µM (active)
Potency [5]: 10.8 µM (active)
Potency [6]: inactive
Potency [7]: inactive
Potency [8]: inactive

CN(CCCC(=O)c1cccnc1)N=O
Potency [1]: inactive
Potency [2]: inactive
Potency [3]: inactive
Potency [4]: inactive
Potency [5]: inactive
Potency [6]: inactive
Potency [7]: inactive
Potency [8]: inactive

BrCBr
Potency [1]: inactive
Potency [2]: inactive
Potency [3]: inactive
Potency [4]: inactive
Potency [5]: inactive
Potency [6]: inactive
Potency [7]: inactive
Potency [8]: inactive

CCC(C)c1cc(C(C)(C)C)cc(-n2nc3ccccc3n2)c1O (stereo not drawn)
Potency [1]: inactive
Potency [2]: inactive
Potency [3]: inactive
Potency [4]: inactive
Potency [5]: inactive
Potency [6]: inactive
Potency [7]: inactive
Potency [8]: inactive

CC(c1ccc(O)cc1)c1ccc(O)cc1
Potency [1]: inactive
Potency [2]: inactive
Potency [3]: inactive
Potency [4]: inactive
Potency [5]: 45.5 µM (active) and 61.1 µM (active)
Potency [6]: inactive
Potency [7]: inactive
Potency [8]: inactive

COc1ccc(OC)c(CC(C)N)c1 (stereo not drawn)
Potency [1]: inactive
Potency [2]: inactive
Potency [3]: inactive
Potency [4]: inactive
Potency [5]: inactive
Potency [6]: inactive
Potency [7]: inactive
Potency [8]: inactive

Cn1[nH]nnc1=S
Potency [1]: inactive
Potency [2]: inactive
Potency [3]: inactive
Potency [4]: inactive
Potency [5]: inactive
Potency [6]: inactive
Potency [7]: inactive
Potency [8]: inactive

COS(=O)(=O)c1ccc(C)cc1
Potency [1]: inactive
Potency [2]: inactive
Potency [3]: inactive
Potency [4]: inactive
Potency [5]: inactive
Potency [6]: inactive
Potency [7]: inactive
Potency [8]: inactive

COc1ccc(OC)c(C=O)c1
Potency [1]: inactive
Potency [2]: inactive
Potency [3]: inactive
Potency [4]: inactive
Potency [5]: inactive
Potency [6]: inactive
Potency [7]: inactive
Potency [8]: inactive
